# Assay outcomes from PubChem.
# HCV inhibitor: qHTS Assay for Inhibitors of Hepatitis C Virus (HCV). Huh7.5.1 HCVcc-Cre infection, luciferase reporter, 44 h. actives 3.4% (n = 340,000). AID 651820, 2012. Potency, µM (top dose mostly 41.8 µM), for inactives: top-dose activity change, negative = inhibition, most hits filed as inhibitors
#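 Luciferase read-out (15 sec integration) after a 15 min room-temperature substrate step quantifies HCVcc-Cre infection. Cells, 1,000 per well, had compound added 4 h post-plating, then virus at ~0.5 moi, and were cultured 44 h.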
# FMDV inh: High Throughput Screening for Foot and Mouth Disease Virus Antivirals | FMDV antiviral cell-based qHTS | actives 1.2% (n = 410,000) | Potency, µM (highest dose often 57.9 µM), without a hit: at the top dose activity change, negative = inhibition, usual class: inhibitors; calls by dose curve; tested in HEK293T cells; also: read-out not given here; nearly all actives have a fitted effect of over 45% in size
# Lassa entry inh: qHTS for Inhibitors of binding or entry into cells for Lassa Virus. Lassa virus pseudotype entry inhibition, cell reporter. Potency, µM (titrated, usually from 37.9 µM), inactives show top-dose activity change, negative = inhibition, most hits filed as inhibitors. actives 1.2% (n = 300,000). AID 540256, 2011; calls by dose curve; tested in HEK293 cells; also: nearly all actives have a fitted effect of over 50% in size
# RE007 growth inh: qHTS Assay for Inhibitors of the HIV-1 protein Vpr. Potency, µM (highest dose often 92.2 µM), without a hit: at the highest dose activity change, negative = less growth, hits mostly inhibitors. actives 0.21% (n = 360,000). S. pombe RE007 Vpr strain, BacTiter-Glo ATP luminescence, 24 h. AID 651644, 2012; active = well fitted falling curve with a large enough effect; inconclusive = small, poorly fitted or top-dose-only effect; inactive = no such curve, though single readings can be large or run the other way; also: nearly all actives have a fitted effect of over 50% in size
#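 Fission yeast RE007 carrying one integrated HIV-1 vpr copy, seeded at OD 0.01 in PMG+AL medium with 23 nL pinned compound. Grown 24 h at 30 degrees; viability read by BacTiter-Glo luminescence after 5 min.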
# MARV entry inh: qHTS for inhibitors of binding or entry into cells for Marburg Virus; Marburg virus pseudotyped entry inhibition, cell reporter; Potency, µM (titrated, usually from 37.8 µM), for inactives: at the top dose activity change, negative = inhibition, hits mostly inhibitors; actives 1.8% (n = 300,000); calls by dose curve; tested in HEK293 cells
# Sm TGR inh: qHTS Assay for the Inhibitors of Schistosoma Mansoni Peroxiredoxins. Potency, µM (series often up to 114 µM), without a hit: top-dose activity change, negative = inhibition, usual class: inhibitors. purified TGR, DTNB reduction, TNB absorbance 405 nm. Schistosoma mansoni thioredoxin glutathione reductase (TGR), Q962Y6. actives 3% (n = 360,000); also: nearly all actives have a fitted effect of over 60% in size
#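 First, TGR (20 nM dispensed) and NADPH were mixed with compound. Second, a 15 min room-temperature incubation followed. Third, further NADPH and then DTNB were added to start the reaction. Finally, TNB absorbance was monitored kinetically.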
# An asterisk follows results filed as active; ? = inconclusive; / = no result given; [ ] = dose if it differs, or a comment. Compounds with a hit are over-represented: about 7.2% of the library has one in this group of screens. Unless noted, calls follow the shape of the dose curve; as a rule, active = well fitted curve in the direction sought with a large enough effect; inconclusive = small, poorly fitted or top-dose-only effect, or another doubt; inactive = no such curve, though single readings can be large; an effect the other way counts as inactive or inconclusive. % is scaled to controls: 0 for no effect and ±100 for the full control effect; potency is read from the fitted curve at half-maximal effect.
SMILES,HCV inhibitor,FMDV inh,Lassa entry inh,RE007 growth inh,MARV entry inh,Sm TGR inh
O=c1[nH]c(=S)[nH]c(O)c1N=Nc1ccc2c(c1)OCCO2,-29%,-57%,?,-5%,11µM*,3%
Cc1ccc(NS(=O)(=O)c2cccc(C(=O)NC3CCN(Cc4ccccc4)CC3)c2)c(C)c1,14µM*,?,/,-11%,/,/
NC(=O)c1c(NC(=O)CN2CCN(S(=O)(=O)c3ccccc3)CC2)sc2c1CCC2,10µM*,?,?,-6%,?,?
CC1(C)CC(=O)C2=C(C1)N(Cc1ccco1)C(=O)C2(NC(=O)C1CCCCC1)C(F)(F)F (stereo unspecified),6%,14%,16%,3%,0%,32µM*
Oc1ccccc1C1=Nc2nc3ccccc3n2C(c2ccccc2)C1 (stereo unspecified),-15%,-16%,?,?,?,10µM*
CC(=O)c1cccc(NC(=O)c2cccc(S(=O)(=O)N3CCOCC3)c2)c1,-15%,2%,-10%,18%,6%[46.1 µM],-7%
CCCCn1c(O)c(/C=C/C=C/C=Nc2ccccc2)sc1=S,-22%,?,7%,-2%,-22%[46.1 µM],20µM*
CCN1C(=O)N(S(=O)(=O)c2ccc(C)cc2)C(c2ccccc2)C(C(=O)OC)=C1C (stereo unspecified),/,/,/,/,17%[14.2 µM],/
C=C1[C@@H](O)[C@H](Cc2ccccc2)N(Cc2ccccc2Br)S1(=O)=O,23%[8.37 µM],18µM*,/,-10%,/,/
Cc1ccc2nc(-c3ccc(NC(=S)NCC(C)(C)CN(C)C)cc3)sc2c1,2.2µM*,-3%,/,-8%,/,/
CCOC(=O)N1CCN(Cc2nc3cc(NC(=O)c4cccc(C)c4)ccc3n2C(C)C)CC1,/,?,-4%[46.1 µM],/,?,3%
O=C(NCCOC(=O)c1ccc(C(=O)OCCNC(=O)c2cccnc2)s1)c1cccnc1,22µM*,0%,0%,9%,-5%,2%
c1ccc2c(c1)C(=NCC1CCCO1)NC2=NCC1CCCO1 (stereo unspecified),3%,/,-10%,-11%,-1%,-3%
Cc1cnc(C)c(-c2cccc3c2OC(CNC(=O)/C=C/c2ccc(F)c(F)c2)C3)n1 (stereo unspecified),/,-16%,/,/,/,/
COc1ccc(NC(=S)N/C(=N/CS(=O)(=O)c2ccccc2)c2ccccc2)cc1,15%,/,2%,0%,19%,40µM*
O=C(Nc1ccccc1)c1cc2ccccc2o1,-4%,-15%,10µM*,?,?,1%
O=c1[nH]cnc2c1ncn2-c1ccc(Cl)cc1,10%,-20%,-3%,8%,5%,/
CCOCCCNC(=O)C1CCN(c2cc(C)nc3c(-c4ccc(OC)c(OC)c4)c(C)nn23)CC1,11µM*,74%,-12%,-1%,-24%,3%
COc1cccc(CNC(=O)c2sc3nc4n(c(=O)c3c2C)CCC4)c1,/,-10%,1%[46.1 µM],/,/,5%
O=C(Nc1ccc(F)cc1)c1cccc(N2CCCS2(=O)=O)c1,/,12%,?,/,/,26%
CN(Cc1ccccc1)C(=C(Cl)Cl)/C(=C1/NCCN1C)[N+](=O)[O-],5%,16%,-5%,0%,?,-16%
Cc1oc(-c2cccc(Cl)c2)nc1CSCC(=O)NCc1ccccc1Cl,/,0%,7%[46.1 µM],/,0%[46.1 µM],-12%
COc1ccc(-c2cn3c(n2)sc2cc(C(=O)Nc4ccc(C)c(Cl)c4)ccc23)cc1,/,2%,6%[46.1 µM],/,/,-2%
N#Cc1nc(COc2ccccc2F)oc1NCc1ccc(F)cc1,-15%,12%,/,-4%,/,25µM*
O=C(Nc1ccc(S(=O)(=O)NCc2cccnc2)cc1)c1ccccc1Cl,8.9µM*,?,-22%,-6%,?,-1%
SMILES,HCV inhibitor,FMDV inh,Lassa entry inh,RE007 growth inh,MARV entry inh,Sm TGR inh
COc1cc(C(=O)NN=Cc2ccc(N(CCCl)CCCl)cc2)cc(OC)c1OC,?,-19%,?,4%,?,/
S=C(Nc1cccnc1)Nc1ccccc1Br,8%,15%,-1%,11%,-5%,6.3µM*
O=[N+]([O-])c1ccc(C2Nc3cccc4cccc(c34)N2)cc1,1%,-6%,1%,-4%,12%,20µM*
O=C(Nc1ccc(-c2nc3ccccc3o2)cc1)c1ccc2c(c1)OCO2,?,7%,3%,-16%,-8%,5%
CCCC(=O)N1CCN(c2nc3ccc(CC)cc3s2)CC1,12%,11%,/,-7%,/,-11%
CSc1nsc(N/N=C/c2ccccc2)c1C#N,-24%,28%,-2%,-11%,-29%[46.1 µM],-1%
O=C(/C=C\c1ccco1)c1ccc(NC(=O)c2ccco2)cc1,-19%,10%,?,-20%,?,4µM*
Cc1ccc(S(=O)(=O)Nc2ccc(-c3csc(-c4ccccc4)n3)cc2)cc1,10µM*,-6%,?,1%,-22%,1%
CCCS(=O)(=O)c1nc(S(=O)(=O)c2ccc(C)cc2)c(N(C)Cc2ccccc2)s1,/,-7%,-20%[46.1 µM],/,?,1%
Cc1cccc(N2CCN(CCCNC(=O)C3CCCN(c4ncnc5c4nc4n5CCCCC4)C3)CC2C)c1 (stereo unspecified),?,?,?,-4%,11µM*,-7%
O=C(Nc1cccc2ncccc12)c1ccc([N+](=O)[O-])o1,25µM*,8%,?,-25%,?,?
Cc1cc(C)n(CCNC(=O)c2cc(COc3ccc4ncccc4c3)on2)n1,?,13µM*,/,-13%,/,3%
O=C(/C=C/Nc1ccc(F)cc1)c1cccs1,4%,13µM*,?,-21%,11µM*,/
COc1cc(NC(=O)c2csc(-c3ccncc3)n2)cc(C(=O)Nc2cccc(C(F)(F)F)c2)c1,7%[8.37 µM],-27%,/,1%,/,-2%
COc1ccc(Cl)cc1NC(=O)CN(c1cc(C)cc(C)c1)S(=O)(=O)c1c(C)n[nH]c1C,/,?,?,/,-28%[46.1 µM],0%
COc1ccccc1C(=O)N(Cc1cccs1)C1CCS(=O)(=O)C1 (stereo unspecified),0%,2%,4%,-3%,8%,7%
CCOC(=O)C1=C(CSc2nc(C)cc(C)c2C#N)OC(N)=C(C#N)[C@H]1c1cccs1,/,/,/,/,-29%[46.1 µM],/
Cc1noc(C)c1S(=O)(=O)N1CCC(C(=O)N2CCN(c3ccccc3Cl)CC2)CC1,-9%,-26%,10%,14%,3%,3%
COc1ccc(N2CCN(c3nc(-c4cccs4)nc4ccccc34)CC2)cc1,11µM*,?,2%,-8%,?,-2%
O=C(c1cc2nc(-c3ccc(F)cc3)cc(C(F)(F)F)n2n1)N1CCCCC1c1cccnc1 (stereo unspecified),7.9µM*,18µM*,?,1%,?,1%
